Source: PubChem BioAssay
HEK293 tox: cytotoxicity in counter-screen for GLP-1R inverse agonists; HEK293 cAMP-luciferase reporter cells, luminescence, 24 h; Potency, µM (titrated, usually from 38.3 µM), without a hit: at the highest dose activity change, negative = inhibition, usual class: inhibitors; 410,000 tested, 0.13% active;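 note: loss of luciferase light is scored as toxicity; potency is the fitted concentration of half-maximal effect; % is set by controls: 0 for no effect and ±100 for the full control effect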
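To flag toxic compounds, the library was rerun on cells for 24 hr at 37 deg C and 5% CO2. Viability-linked luminescence was captured 12 min after adding luciferase detection reagent.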
GLP-1R agonist: agonists of human GLP-1 receptor; P43220; HEK293 GLP-1R CRE-luciferase, luminescence, 4-6 h; cells express a hypersensitive GLP-1R form; Potency, µM (top dose mostly 45.6 µM), for inactives: at the highest dose activation, usual class: activators; 380,000 tested, 0.007% active; AID 624172; note: potency is the fitted concentration of half-maximal effect; % of control where 0% means no effect
GCN5L2 inh-1: blocks human GCN5L2 histone acetyltransferase | AID 504327 | 390,000 tested, 0.21% active | GCN5L2 HAT assay, ThioGlo1 CoA-SH fluorescence | Potency, µM (top dose mostly 58.9 µM), inactives show top-dose activity change, negative = inhibition, usual class: inhibitors | Q92830; note: potency is the fitted concentration of half-maximal effect; % is set by controls: 0 for no effect and ±100 for the full control effect
Target sequence (Q92830 whole entry, looked up): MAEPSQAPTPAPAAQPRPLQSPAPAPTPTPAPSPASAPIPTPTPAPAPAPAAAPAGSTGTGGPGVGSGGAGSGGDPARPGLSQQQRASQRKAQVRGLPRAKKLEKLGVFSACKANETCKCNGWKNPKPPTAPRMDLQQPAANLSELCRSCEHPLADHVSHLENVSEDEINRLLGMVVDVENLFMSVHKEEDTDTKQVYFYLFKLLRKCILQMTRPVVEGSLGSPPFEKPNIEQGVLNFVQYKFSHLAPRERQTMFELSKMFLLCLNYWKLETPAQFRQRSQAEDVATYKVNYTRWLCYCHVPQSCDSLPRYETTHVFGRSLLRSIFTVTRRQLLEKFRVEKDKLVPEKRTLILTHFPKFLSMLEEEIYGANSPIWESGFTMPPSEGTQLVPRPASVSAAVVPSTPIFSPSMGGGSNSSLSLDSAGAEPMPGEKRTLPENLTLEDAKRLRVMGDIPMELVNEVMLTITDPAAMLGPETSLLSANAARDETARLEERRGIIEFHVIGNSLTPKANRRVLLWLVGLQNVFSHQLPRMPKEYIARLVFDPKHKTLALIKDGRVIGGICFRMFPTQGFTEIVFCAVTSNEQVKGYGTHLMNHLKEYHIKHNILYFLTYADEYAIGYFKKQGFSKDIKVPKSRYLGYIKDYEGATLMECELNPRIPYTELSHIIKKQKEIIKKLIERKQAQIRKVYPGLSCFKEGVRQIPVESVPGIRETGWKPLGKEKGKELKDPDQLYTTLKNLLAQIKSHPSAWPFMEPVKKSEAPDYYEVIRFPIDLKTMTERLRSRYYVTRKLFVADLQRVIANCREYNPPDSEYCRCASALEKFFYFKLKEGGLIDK
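Fluorescence readout, Ex340nm/Em540nm: ThioGlo1 (50uM final) reacts with free CoA thiol released as 20nM GCN5L2 acetylates H3(1-25) peptide (75uM) using acetyl-CoA (70uM). Compound and enzyme sat 15 min beforehand; 20 min room-temperature reaction.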
GLP1R inv ag: GLP-1 receptor (human) inverse agonism; P43220; Potency, µM (highest dose often 38.3 µM), for the others: at the highest dose activity change, negative = inhibition, usual class: inhibitors; 410,000 tested, 1.6% active; HEK293 GLP-1R CRE-luciferase, luminescence, 24 h; GLP-1R form is constitutively active; AID 624417; note: potency is the fitted concentration of half-maximal effect; % is set by controls: 0 for no effect and ±100 for the full control effect; nearly all actives have a fitted effect of over 55% in size
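HEK293 cells stably co-expressing constitutively active GLP-1R and a cAMP-responsive luciferase reporter were seeded in DMEM with 10% Nu serum, given compounds after 12 h, and incubated 24 h at 37 deg C. Luminescence was then read.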
RGS4 inhibitor: human RGS4 inhibition. AID 504845. Transcreener GDP fluorescence polarization, RGS4-accelerated GTP hydrolysis. Potency, µM (titrated, usually from 114 µM), for the others: at the top dose activity change, negative = inhibition, actives largely listed as inhibitors. P49798. 390,000 tested, 0.039% active; note: potency is the fitted concentration of half-maximal effect; % is set by controls: 0 for no effect and ±100 for the full control effect; nearly all actives have a fitted effect of over 75% in size
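MLSMR compounds (23 nl, pin-transferred) preincubated 10 min at room temperature with a 500nM (2x) first reagent, then RGS4 at 900nM (2x) plus Transcreener GDP mix added; fluorescence polarization (620/688 nm) read before and after 90 min at 30 °C.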
PTHR1 agonist: PTHR1 (human) receptor agonism; HEK293 GP2 PTHR1 cells, GloSensor cAMP luminescence, 1 h; Potency, µM (highest dose often 115 µM), without a hit: at the highest dose activation, hits mostly activators; 410,000 tested, 0.075% active; AID 743266; note: potency is the fitted concentration of half-maximal effect; nearly all actives have a fitted effect of over 55% in size
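HEK-293-derived GP2 cells expressing PTHR1 and a GloSensor cAMP reporter, 3,000/well, plated overnight, given luciferin plus IBMX (each 0.5 mM as added) for 1 h at 37 °C, then compound for 1 h at 37 °C. Luminescence was read after 15 min at room temperature.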
GCN5L2 inh-2: confirmation of human GCN5L2 histone acetyltransferase inhibitors. GCN5L2 HAT, ThioGlo1 CoA fluorescence, 20 min. Potency, µM, hits mostly inhibitors. shares compounds with GCN5L2 inh-1. 140 tested, 70% active
Starred values were filed as active, the others as inactive; i = inactive; ? = inconclusive; . = not tested or not shown. A selection: hits, their analogues and other compounds. The true share with any hit is near 1.8%. Calls come from the whole dose curve; as a rule, active = well fitted curve in the direction sought with a large enough effect; inconclusive = small, poorly fitted or top-dose-only effect, or another doubt; inactive = no such curve, though single readings can be large; an effect the other way counts as inactive or inconclusive.

SMILES	HEK293 tox	GLP-1R agonist	GCN5L2 inh-1	GLP1R inv ag	RGS4 inhibitor	PTHR1 agonist	others
CCCOc1ccc(C(=O)C(CN2CCOCC2)c2ccccc2)cc1 (stereo not given)	?	-9.8%	-3.0%	7.08µM*	10.3%	i
COc1cc(C2c3cc4c(cc3CC3COC(=O)C32)OCO4)cc(OC)c1OC (stereo not given)	?	20.4%	-11.8%	0.282µM*	-12.0%	-3.4%
CCC(=O)Nc1ccccc1	-10.0%	6.2%	-2.6%	11.9%	6.6%	-7.0%
CCCCCCCCCC[n+]1cccc([C@@H]2CCCN2C)c1	.	.	8.91µM*	.	.	.
O=C(O)CCC(=O)NCCC1=c2ccccc2=N/C1=C\c1c(O)n(Cc2ccc(F)cc2)c(=S)[nH]c1=O	20.5%	-1.0%	17.8µM*	?	?	-4.7%	GCN5L2 inh-2=5.13*
C[C@@H]1CN([C@@H](C)CO)S(=O)(=O)c2ccc(Br)cc2O[C@H]1CN(C)C(=O)Nc1ccc(C(F)(F)F)cc1	-8.3%	-0.4%	.	7.94µM*	.	i
Oc1c(Br)c(Br)c(Br)c(Br)c1Br	-12.1%	-5.3%	31.6µM*	-22.8%	-9.3%	-39.2%	GCN5L2 inh-2=14.5*
CNC(=O)c1cccn(Cc2cccc(C(F)(F)F)c2)c1=O	-1.8%	-0.6%	-0.9%	4.2%	-8.5%	-26.3%
O=C(O)CSCC(=O)N(Cc1ccccc1)c1nc(-c2ccccc2)c(-c2ccccc2)s1	-3.2%	-2.3%	11.2µM*	?	-42.0%	i	GCN5L2 inh-2=22.9*
CC1(C)[C@H](C(=O)O[C@H](C#N)c2cccc(Oc3ccccc3)c2)[C@@H]1C=C(Br)Br	.	.	2.8%	.	.	.
CCCCCN1C(=O)c2cc(OC)ccc2[C@@]2(C(=O)OCC)Cc3cc(OC)ccc3[C@@H]12	?	-13.3%	.	7.08µM*	.	-52.3%
CCOC(=O)[C@]12Cc3ccc(C)cc3[C@H]1N(C1CCCCC1)C(=O)c1ccccc12	?	-12.7%	.	?	.	-57.6%
COC(=O)C1=C(c2ccc(-c3ccccc3)c(F)c2)C[C@@H]2CC[C@H]1N2C(=O)N1CCC(O)CC1	-42.4%	-4.5%	0.2%	12.6µM*	8.5%	-22.4%
CCOC(=O)N(C)C(=O)CSP(=S)(OCC)OCC	.	.	0.0%	.	.	.
O=C(COc1ccc(Cl)cc1)N(c1ccccc1Cl)C1CN2CCC1CC2 (stereo not given)	?	1.2%	1.3%	2.51µM*	29.2%	-26.7%
